From PubChem
Mtb betalactam: beta-lactam sensitization of Mtb H37Rv. inhibition, % at 25 µM. hit rate 0.27% among 330,000. M. tuberculosis H37Rv growth with meropenem, percent inhibition; call rule not given here;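 also: growth measured after seven days incubation then overnight dye step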
RecA intein inh: inhibitors of M. tuberculosis RecA intein splicing; P9WHJ3; cell-free RecA intein splicing, fluorescence; inhibition, % (no concentration beside the values); hit rate 0.75% among 290,000; AID 2221; in the data active = inhibition above about 30%; inconclusive = no clear call, values can overlap the other calls
Target sequence (P9WHJ3 whole entry, looked up): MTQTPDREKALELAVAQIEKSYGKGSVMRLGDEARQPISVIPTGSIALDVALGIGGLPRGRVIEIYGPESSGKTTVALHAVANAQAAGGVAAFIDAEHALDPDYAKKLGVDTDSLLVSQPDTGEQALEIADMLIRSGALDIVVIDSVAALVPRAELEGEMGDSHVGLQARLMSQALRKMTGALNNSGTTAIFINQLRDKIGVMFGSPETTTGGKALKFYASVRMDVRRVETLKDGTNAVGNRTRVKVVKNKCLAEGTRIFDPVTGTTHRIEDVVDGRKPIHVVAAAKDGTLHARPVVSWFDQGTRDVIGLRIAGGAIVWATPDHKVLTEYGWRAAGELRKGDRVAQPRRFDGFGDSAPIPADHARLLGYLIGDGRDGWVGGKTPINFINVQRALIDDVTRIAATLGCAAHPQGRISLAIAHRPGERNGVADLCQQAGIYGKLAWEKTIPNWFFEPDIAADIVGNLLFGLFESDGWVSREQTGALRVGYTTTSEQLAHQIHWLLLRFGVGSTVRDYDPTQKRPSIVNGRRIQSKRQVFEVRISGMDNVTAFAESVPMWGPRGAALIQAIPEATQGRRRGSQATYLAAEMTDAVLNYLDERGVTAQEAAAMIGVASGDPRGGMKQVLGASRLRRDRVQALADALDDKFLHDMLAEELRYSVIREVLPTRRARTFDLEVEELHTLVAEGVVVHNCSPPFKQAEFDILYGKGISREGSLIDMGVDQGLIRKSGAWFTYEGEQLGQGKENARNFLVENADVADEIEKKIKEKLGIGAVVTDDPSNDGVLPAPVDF
GDH-TPI counter: inhibits GDH-TPI coupling enzymes, artifact for Mtb FBA screen. inhibition, % at 4.8 µM. AID 588335. GDH-TPI coupled enzyme counterscreen, NADH absorbance. hit rate 1.2% among 360,000
CCHFV vOTU inh: blocks the CCHF virus ovarian tumor domain protease | CCHFV vOTU protease, Pep-AMC fluorescence | hit rate 0.55% among 370,000 | inhibition, % at 11.5 µM
FBA Mtb inh: inhibits M. tuberculosis FBA enzyme; P9WQA3; purified M. tuberculosis FBA, fluorescence read-out; inhibition, % at 1 µM; hit rate 2.3% among 360,000; in the data active = inhibition above about 27%
Each line names hits and unclear results; the compound was inactive in the other large screens. An excerpt weighted towards active compounds, which were near 4.2% of everything screened. Rule as the data show it, unless noted: active = inhibition above about 30%; inactive = the rest.

COC(=O)[C@]12C[C@H](CC(=O)N3CCC(c4ccccc4)CC3)C(=O)N(Cc3ccccc3)C1=C[C@H](C(C)(C)C)O[C@@H]2C	none (no result: Mtb betalactam, RecA intein inh, GDH-TPI counter, FBA Mtb inh)
Cc1ccc(-c2nc3cc(NC(=O)C(C)C)ccc3o2)cc1	FBA Mtb inh 181
O=C(N/N=C/c1ccc(N2CCOCC2)cc1)c1ccc(O)cc1	GDH-TPI counter 66.2
COc1cc(/C=N\Nc2nc3ccccc3o2)cc(OC)c1OC	GDH-TPI counter 34
CCn1c2ccccc2c2cc(/C=N/NC(=O)c3ccccc3C)ccc21	GDH-TPI counter 35
COC(=O)C1=C(C)N(Cc2ccccc2C(F)(F)F)C(=NCc2cc(OC)c(OC)c(OC)c2)NC1CCc1ccccc1 (configuration not stated)	none (no result: Mtb betalactam, RecA intein inh, GDH-TPI counter, FBA Mtb inh)
COc1ccc(-c2nnc(NC(=O)c3ccco3)s2)cc1	GDH-TPI counter 45
C=C(C)CNC(=S)N=Nc1c(O)[nH]c2ccc([N+](=O)[O-])cc12	RecA intein inh 32.7
COC(=O)c1cc2c(c3c4cc(C)ccc4n(S(=O)(=O)c4ccc(OC)cc4)c13)C(=O)N(Cc1ccc(C(F)(F)F)cc1)C2	none (no result: Mtb betalactam, RecA intein inh, GDH-TPI counter, FBA Mtb inh)
CC(=O)c1ccc(-c2cccs2)s1	FBA Mtb inh active
Nc1nc(SCC(=O)N2N=C3/C(=C\c4ccco4)CCCC3C2c2ccco2)n[nH]1 (configuration not stated)	GDH-TPI counter 32.6 (no result: Mtb betalactam, RecA intein inh)
COc1ccc(/C=C/S(=O)(=O)NCc2ccccc2)c(CNC(=O)OC(C)(C)C)c1	none (no result: Mtb betalactam, RecA intein inh, GDH-TPI counter, FBA Mtb inh)
CCN(CC)N=Nc1[nH]nc2nc(C)cc(C)c12	GDH-TPI counter 31.6
COC(=O)[C@]12C[C@H](CC(=O)N3CCSCC3)C(=O)N(CCC3=CCCCC3)C1=C[C@H](C(C)C)O[C@@H]2C1CC1	none (no result: Mtb betalactam, RecA intein inh, GDH-TPI counter, FBA Mtb inh)
CC(=O)Nc1ccc2nc(-c3ccc(Br)o3)[nH]c2c1	none
CC(=O)N=c1c(C#N)cc2c(=O)n3cccc(C)c3nc2n1Cc1ccco1	FBA Mtb inh active
Cc1onc(-c2ccccc2)c1C(=O)N1CCN(C(=O)C(=O)c2cccc(C(F)(F)F)c2)CC1	none (no result: Mtb betalactam, RecA intein inh, GDH-TPI counter, FBA Mtb inh)
C=CCN=C1NC(c2ccc(F)cc2)C(C(=O)OC)=C(C)N1Cc1ccccc1C(F)(F)F (configuration not stated)	none (no result: Mtb betalactam, RecA intein inh, GDH-TPI counter, FBA Mtb inh)
c1ccc(-c2cccc3[nH]cc(-c4ccccc4)c23)cc1	none (no result: Mtb betalactam, RecA intein inh, GDH-TPI counter, FBA Mtb inh)
CCOC(=O)C1(Cc2cccc(Cl)c2)CCCN(C(=O)c2ccco2)C1 (configuration not stated)	none
COC(=O)c1ccc2c(C)c(C(C)(C)O)[nH]c2c1	FBA Mtb inh active
CC(C)C(=O)N1N=C(c2ccc(NS(C)(=O)=O)cc2)CC1c1cccs1 (configuration not stated)	FBA Mtb inh active
O=C(NCc1ccco1)c1cccc(-c2cncc3nccn23)c1	FBA Mtb inh 123 (no result: Mtb betalactam, RecA intein inh)
CC(C)[C@H](N)C(=O)N[C@H](C(=O)N1CCC2CCN(Cc3ccccc3)CC21)C(C)C (some centres not stated)	none (no result: Mtb betalactam, RecA intein inh, GDH-TPI counter, FBA Mtb inh)
Cc1ccc(C(=O)NC2CCCCN(C(C)C)C2=O)cc1 (configuration not stated)	none (no result: Mtb betalactam, RecA intein inh, GDH-TPI counter, FBA Mtb inh)
CCN(CC)S(=O)(=O)c1ccc(Cl)nc1	FBA Mtb inh 63
CC(C)C(=O)Nc1ccc(-c2nc3ncccc3o2)cc1	GDH-TPI counter 40.6, FBA Mtb inh active
O=C(NCC1CCCO1)c1ccc2c(c1)N(Cc1ccc(F)cc1)CCS2 (configuration not stated)	FBA Mtb inh 119
O=C(c1ccccc1)N1CCN(C2CCCCC2)CC1	none
COC(=O)c1cc2c(c3c4cc(OC)ccc4n(S(=O)(=O)c4ccc(OC)cc4)c13)C(=O)N(C1CCCCC1)C2	none (no result: Mtb betalactam, RecA intein inh, GDH-TPI counter, FBA Mtb inh)
COc1ccc(C(=O)Cn2c(C(=O)/C=C/c3ccccc3)nc3ccccc32)cc1	GDH-TPI counter 32
C(=N\Nc1nc2ccccc2[nH]1)/c1ccc2ncccc2c1	GDH-TPI counter 33
Cn1c(-c2ccccc2)c(/C=N/NC(=O)c2ccc(O)cc2)c2ccccc21	GDH-TPI counter 52
CC(C)C(=O)N[C@H]1[C@H](O)CCC[C@]12C(=O)N(Cc1ccccc1)c1ccccc12	none (no result: Mtb betalactam, RecA intein inh, GDH-TPI counter, FBA Mtb inh)
CC(=O)Nc1cc(-c2ccc(S(C)(=O)=O)cc2)cn2c(-c3ccc(F)cc3)cnc12	none (no result: Mtb betalactam, RecA intein inh)
Cc1cc(Cl)n2c(nc3ccccc32)c1C#N	FBA Mtb inh active (no result: Mtb betalactam)
Cc1ccc2oc(=O)cc(CN3CC(C)OC(C)C3)c2c1 (configuration not stated)	none
COc1ccc(Cl)cc1S(=O)(=O)N1CCN(C(=O)CSc2nc3ccccc3nc2N2CCCC2)CC1	none (no result: Mtb betalactam, RecA intein inh, GDH-TPI counter, FBA Mtb inh)
CCOC(=O)c1oc2nc(C(C)C)c3c(c2c1N)CCC3	FBA Mtb inh 124
CCOc1cc(/C=N\NC(=O)OC)ccc1OC(=O)c1ccco1	none
CCCCCc1nc2c(=O)n(C)c3ccccc3c2o1	none
Cc1ccc(C(=O)N/N=C/c2ccc(N3CCOCC3)cc2)c(C)c1	GDH-TPI counter 34.3
CN1CCN(Cc2cc(C(C)(C)C)c(O)c(C(C)(C)C)c2)CC1	none
O=C(Cc1ccc(Br)cc1)c1ccc(O)cc1O	GDH-TPI counter 41.0
CC(C)(C)OC(=O)NCc1cc(F)ccc1/C=C/S(=O)(=O)NC1CCCC1	none (no result: Mtb betalactam, RecA intein inh, GDH-TPI counter, FBA Mtb inh)
O=c1[nH]c2cc3c(cc2cc1C(c1nnnn1C1CCCCC1)N1CCSCC1)OCCO3 (configuration not stated)	FBA Mtb inh 28 (no result: RecA intein inh)
COC(=O)[C@@]12CCCCC3=C1N(CCC3)C(=O)[C@H]2CC(=O)NCCc1ccccc1OC	none (no result: Mtb betalactam, RecA intein inh, GDH-TPI counter, FBA Mtb inh)
Cc1oc2c(CN3CCCC3)c(O)ccc2c(=O)c1Oc1ccccc1Br	Mtb betalactam inconclusive, FBA Mtb inh active
Oc1c(Br)cc(C2N=C(c3ccccc3)NO2)cc1Br (configuration not stated)	GDH-TPI counter 32
Cc1ccc(S(=O)(=O)N2CCCC(C(=O)Nc3c(C)n(C)n(-c4ccccc4)c3=O)C2)cc1C (configuration not stated)	none (no result: Mtb betalactam, RecA intein inh, GDH-TPI counter, FBA Mtb inh)
Cc1ccc(N=Cc2c(O)n(C)c(=O)n(C)c2=O)cc1	GDH-TPI counter 35
COc1ccc(Nc2nc(-c3ccccc3)nc3ccccc23)cc1S(=O)(=O)N1CCOCC1	GDH-TPI counter 40
COC(=O)[C@@]12CCCCC=C1N(CCc1ccc(Cl)cc1)C(=O)[C@H]2CC(=O)NCCC(C)C	none (no result: Mtb betalactam, RecA intein inh, GDH-TPI counter, FBA Mtb inh)
CC(=O)N(Cc1nc2sc(C)c(C)c2c(=O)[nH]1)C1CCCC1	none
CC(=O)c1cccc(Nc2nc(-c3ccccc3)nc3ccccc23)c1	none
COc1ccc(CN2C(=O)NC(=O)/C(=C/c3ccc([N+](=O)[O-])s3)C2=O)cc1	GDH-TPI counter 31
Cc1ccc(-c2cc(C(=O)NN=Cc3ccc(-c4ccccc4)cc3)[nH]n2)cc1C	none (no result: Mtb betalactam, RecA intein inh, GDH-TPI counter, FBA Mtb inh)
CC(=O)c1ccc(N2CCN(C(=O)CCCn3c(=O)[nH]c4ccc(Br)cc4c3=O)CC2)cc1	GDH-TPI counter 31.8
CC(C)CNC(=O)/C=C/C=C/c1ccc2c(c1)OCO2	GDH-TPI counter 39 (no result: RecA intein inh)
COC(=O)C1=CN(Cc2ccccc2)C=C(C(=O)OC)C1c1ccc(O)c(OC)c1	none
CCc1nc2c(OCC(=O)C(C)(C)C)cccn2c1N(C=O)CC(=O)N(C)C	none (no result: Mtb betalactam, RecA intein inh)
O=C(OCCCN1CCC2(CCC(c3ccccc3)CC2)C1=O)c1ccccc1 (configuration not stated)	none (no result: Mtb betalactam, RecA intein inh, GDH-TPI counter, FBA Mtb inh)
